Hits are enriched below; roughly 7.9% of the tested compounds scored in any of these assays.
MARV entry inh = blocks Marburg virus binding to or entry into cells. Marburg virus pseudotyped entry inhibition, cell reporter. Potency, µM (doses to about 37.8 µM), for inactives: at the top dose activity change, negative = inhibition, usual class: inhibitors. hit rate 1.8% among 300,000. AID 540276; calls by dose curve; tested in HEK293 cells; also: potency is read from the fitted curve at half-maximal effect
HCMV inh = inhibitors of human cytomegalovirus; HFF cells, HCMV-luciferase reporter, 72 h; active compounds read low; activity change, negative = inhibition, % at 57.5 µM; hit rate 4.5% among 410,000; AID 1259415; in the data active = activity change below about -60%; inconclusive = no clear call, values can overlap the other calls; inactive = above about -39%
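Steps: HFFs plated, 16 h 37C; compounds added; HCMV-luciferase added to MOI 1 PFU/cell; 72 h 37C; OneGlo reagent, 5 min room temperature; luminescence read, normalized to controls.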
HCV inh = HCV inhibition | Huh7.5.1 HCVcc-Cre infection, luciferase reporter, 44 h | Potency, µM (doses to about 41.8 µM), without a hit: top-dose activity change, negative = inhibition, most hits filed as inhibitors | hit rate 3.4% among 340,000; active = well fitted inhibition curve with a large enough effect; inconclusive = small, poorly fitted or top-dose-only effect, or another doubt; inactive = no such curve, though single readings can be large or run the other way; also: potency is read from the fitted curve at half-maximal effect
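Luciferase read-out (15 sec integration) after a 15 min room-temperature substrate step quantifies HCVcc-Cre infection. Cells, 1,000 per well, had compound added 4 h post-plating, then virus at ~0.5 moi, and were cultured 44 h.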
LASV entry inh = blocks Lassa virus binding to or entry into cells | Lassa virus pseudotype entry inhibition, cell reporter | Potency, µM (top dose mostly 37.9 µM), for the others: at the highest dose activity change, negative = inhibition, actives largely listed as inhibitors | hit rate 1.2% among 300,000; calls by dose curve; tested in HEK293 cells; also: potency is read from the fitted curve at half-maximal effect; nearly all actives have a fitted effect of over 50% in size
FMDV inh = foot and mouth disease virus antiviral activity; FMDV antiviral cell-based qHTS; Potency, µM (top dose mostly 57.9 µM), inactives show top-dose activity change, negative = inhibition, most hits filed as inhibitors; hit rate 1.2% among 410,000; AID 1159524; calls by dose curve; tested in HEK293T cells; also: read-out not given here; potency is read from the fitted curve at half-maximal effect; nearly all actives have a fitted effect of over 45% in size
The depositor's hits bear a star; ? = inconclusive; . = no result given; + = active, no number; [ ] = dose if it differs, or a comment. % is scaled to controls: 0 for no effect and ±100 for the full control effect.

SMILES | MARV entry inh | HCMV inh | HCV inh | LASV entry inh | FMDV inh
COc1cccc(CNn2c(-c3cccc(C)c3)nc3ccccc3c2=O)c1 | ? | -73* | ? | 18µM* | .
CCOCc1c(C(=O)Nc2ccccc2N2CCN(C)CC2)oc2ccccc12 | ? | 12 | 11µM* | 4%[46.1 µM] | -24%
COc1ccc2sc(-c3ccc(SC)cc3)c(-c3ccc(O)cc3)c2c1 | . | -7 | 13µM* | . | -25%
N#CC1=C2N=C(N)c3ccccc3N2C2=C(C(=O)CCC2)C1c1ccc(F)cc1 (centres undefined) | . | -18 | 13µM* | . | -10%
CCCc1c(Cc2cccc(F)c2)ncn1CCc1ccccc1OC | . | -61* | . | . | .
O=C(Nc1cccc(F)c1F)C1CCN(c2ncccn2)CC1 | -13%[46.1 µM] | -14 | . | 22%[46.1 µM] | -18%
Cc1ccc(-c2c3c(=O)n(C)c(=O)n(C)c3c3n2-c2ccccc2NC3c2ccc(C)cc2O)cc1 (centres undefined) | ? | -96* | . | 8%[46.1 µM] | -26%
O=C(CCCCn1c(=O)[nH]c2ccsc2c1=O)N1CCN(c2cccc(C(F)(F)F)c2)CC1 | ? | ? | . | -17%[46.1 µM] | 40µM*
COC(=O)C1=C(C)N(Cc2ccco2)C(=O)NC1c1ccco1 (centres undefined) | 0%[14.2 µM] | . | . | . | .
O=C1OCCC1Sc1nnnn1-c1ccccc1 (centres undefined) | 16% | 15 | 9% | ? | 16%
CCN(C(=O)COC(=O)c1c(C)c(-c2ccccc2)nc2ccccc12)C1CCS(=O)(=O)C1 (centres undefined) | . | 3 | 13µM* | . | -25%
CCOc1ccc(N(CC(=O)N2CCCCCC2)S(=O)(=O)c2ccc(C)cc2)cc1 | -50% | ? | 11% | 3.5µM* | 30%
O=[N+]([O-])c1ccc(S(=O)(=O)NCCN2CCOCC2)cc1 | 0%[46.1 µM] | -14 | 2% | 1% | 1%
COc1cccc(NC(=O)CSC2=C(C#N)C(c3ccco3)C3=C(CCCC3=O)N2)c1 (centres undefined) | -7% | 46 | ? | 13µM* | 14%
Cc1ccc(OCCn2cc(C(=O)O)c3ccccc32)cc1 | -7%[46.1 µM] | 4 | 10% | 14%[46.1 µM] | -5%
O=C(NCCc1ccccc1)N1c2ccccc2Sc2ccccc21 | ? | -11 | ? | -5% | 28µM*
COc1ccc(COC(=O)N/N=C(\C)CC(=O)Nc2c(C)cc(C)cc2C)cc1 | 12%[46.1 µM] | -4 | -14% | 7.3µM* | -6%
CCCS(=O)(=O)NCCc1csc2nc(-c3ccc(C)cc3)nn12 | . | 69 | . | 6%[46.1 µM] | -18%
CC1=C(C(=O)Nc2cccnc2)C(c2ccccc2)n2nc(SCc3ccccc3F)nc2N1 (centres undefined) | ? | 4 | . | -2%[46.1 µM] | 6%
CCc1ccc2oc(C(=O)Nc3c(C)n(C)n(-c4ccccc4)c3=O)cc(=O)c2c1 | 23%[46.1 µM] | -23 | . | 1%[46.1 µM] | -8%
COc1ccc(C(=O)N2CCCC(c3cc(C(=O)Nc4ccccc4)no3)C2)cc1 (centres undefined) | . | -73* | . | . | 18%
O=C(Nc1cc(F)cc(F)c1)c1ccc(NCCCN2CCCCCC2)c([N+](=O)[O-])c1 | ? | 36 | ? | 2% | -13%
Cc1ccc(C2(c3ccc(C)cc3)CC2C(=O)NC(C)C)cc1 (centres undefined) | 13µM* | -23 | -9% | -3%[46.1 µM] | -13%
Cc1ccc(NC(=O)CN2C(=O)CSc3ccc(S(=O)(=O)N(C)C)cc32)cc1C | . | 1 | . | 19%[46.1 µM] | 4%
Cc1ccc(NC(=S)Nc2ccc(S(=O)(=O)N3CCOCC3)cc2)cc1S(=O)(=O)N1CCOCC1 | -1%[46.1 µM] | ? | -76% | 11µM* | -6%
Cc1cccc(C)c1NC(=S)NCCSc1ccc(Cl)cc1 | ? | ? | 10µM* | ? | 1%
CCOC(=O)c1c(C)[nH]c(C)c1C(=O)COC(=O)[C@@H](NC(=O)c1ccco1)C(C)C | 7% | -9 | 20% | 26% | -9%
COC(=O)c1cc(NC(=O)c2cc3sccc3n2Cc2ccc(Cl)cc2)cc(C(=O)OC)c1 | ? | 8 | . | 1%[46.1 µM] | -23%
O=C(c1cccs1)N1CCc2ccccc21 | 25% | 36 | ? | 44%[14.3 µM] | 68%

High-throughput results (PubChem BioAssay)
